Laboratory results reported in PubChem BioAssay AID710 (SRMLSC, 2007).
Hit rate of the full screen: of about 98,000 compounds, about 150 (0.15%) were called active.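 Rule for the calls: active = growth inhibition above about 50% at one test dose (limit read from the data); inactive = the rest.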 For the sample, actives were picked, then their nearest neighbours and some compounds at random.

Assay: growth inhibitors of wild-type E. coli, primary screen, strain BW25113, expanded library, OD600 (AID 710);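 note: growth measured after 20 h incubation at 37 °C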
Settings: OD600 absorbance, at 100 µM, stronger effect = higher value

Growth inhibition, active:
COC(=O)CNS(=O)(=O)c1ccc(Cc2ccc(S(=O)(=O)NCC(=O)OC)cc2)cc1 50%, CC(=O)c1c(C)n([O-])c2ccccc2[n+]1=O 100%

Growth inhibition, inactive:
Cc1nnc(SCC(=O)NC2CCCC2)s1 -2%, Cc1cccn2c(=O)c(/C=C(\C#N)S(=O)(=O)c3ccc(Cl)cc3)c(N3CCC(C(N)=O)CC3)nc12 0%, CSc1ccc(CCNC(=O)C2CCN(c3nnc(-n4cccc4)s3)CC2)cc1 -3%, O=C1/C(=C/c2cccs2)CCc2ccccc21 7%, CC(C)Cn1cnc2c1c(=O)n(CC(O)c1ccccc1)c(=O)n2CC(C)C (stereo unspecified) 8%, COc1ccc(Nc2nc(-c3ccccc3)cs2)cc1 -6%, Cc1ccc(OCC(=O)Nn2cnc3ccccc32)cc1 5%, COc1ccc(C(=O)Nc2ccc(F)cc2F)cc1 10%, CSC1=N/C(=C\c2ccc3c(c2)OCO3)C(=O)S1 -11%, COc1cccc(NC(=O)c2nn(C34CC5CC(CC(C5)C3)C4)cc2[N+](=O)[O-])c1 -6%, CCOc1ccc(OCC)c(-c2c(=O)n(OCc3ccc(Cl)cc3)c3ccccc3[n+]2[O-])c1 -15%, CCC(=O)NC(NCC1CCCO1)C(Cl)(Cl)Cl (stereo unspecified) 3%, Cc1cc(NC(=O)CS(=O)(=O)c2cn(C)c3ccccc23)no1 0%, N=c1ccn(CC(=O)NC(N)=O)c2ccccc12 -4%, CCSc1nc(-c2ccc(OC)cc2)cc(-c2ccc(OC)cc2)c1C#N -14%, CCC(=O)N(Cc1ccccc1)c1ccccn1 -3%, O=C(CCN1c2ccccc2Sc2ccccc21)Nc1ccccc1 -21%, N=c1c2c(-c3ccccc3)c(-c3ccccc3)n(Cc3ccccc3)c2ncn1CCCO 13%, Cc1nonc1NC(=O)c1ccccc1Br -2%, COC(=O)c1ccccc1Oc1c(F)c(F)nc(N2CCOCC2)c1F 7%, O=C(O)CSCC(=O)Nc1cccc(C(F)(F)F)c1 3%, CCOc1ccc(N=C2NC(=O)S/C2=C\c2ccc(O)cc2)cc1 -8%, COc1ccc(/C(N)=N/OC(=O)Oc2ccccc2)cc1 -14%, Cc1cc([N+](=O)[O-])ccc1NCc1cccc([N+](=O)[O-])c1 -11%, N/C(=N\OC(=O)Nc1ccc(Cl)c(Cl)c1)c1ncc(C(F)(F)F)cc1Cl 8%, O=C(Nc1cccc(Cl)c1)Nc1nnc(-c2ccccc2)o1 2%, O=C(/C=C/NNC(=O)c1cccc(Br)c1)c1ccccc1 -3%, S=c1nccc(-c2cc(Cl)sc2Cl)[nH]1 3%, CCOC(=O)C(=CNc1cccc(C)n1)C(=O)OCC -6%, COC(=O)c1ccc(CSc2nc3cc(Cl)ccc3o2)cc1 -5%, CC(C)(C)c1ccc(OC2=CS(=O)(=O)c3ccccc32)cc1 -3%, COc1ccc(NC(=O)CC2COc3ccccc3O2)c(OC)c1 (stereo unspecified) 7%, Cc1ccc(S(=O)(=O)N(CC(=O)N/N=C/c2ccc(F)cc2)c2cccc3cccnc23)cc1 -18%, Cc1ccc(CNC(=O)COc2ccc(S(=O)(=O)NC(C)C)cc2)cc1 0%, C=CCOC(=O)C1=C(C)NC(C)=C(C(=O)OCC=C)C1c1cccs1 5%, CN(C)c1nc(N)nc(CSc2ccccn2)n1 -1%, COc1ccc(S(=O)(=O)Nc2ccc(F)cc2)c(C)c1C 11%, O=C(CNC(=O)c1ccccc1)NCC(=O)OCc1ccc(Cl)cc1 1%, O=C(CSc1nnc(-c2cccs2)n1Cc1ccccc1)N1CCc2ccccc2C1 -18%, Cc1ccc(S(=O)(=O)N(C)C2(C)CCS(=O)(=O)C2)cc1 (stereo unspecified) 4%, O=C(c1ccccc1)C(Cn1cncn1)C(Sc1ccccc1)c1ccccc1 (stereo unspecified) -9%, CC1CC(C)CN(C/C=C/c2ccccc2[N+](=O)[O-])C1 (stereo unspecified) -1%, Cc1cc(C)c2c(-n3cccc3)c(C(=O)NNS(=O)(=O)c3ccc(F)cc3)sc2n1 16%, COC(=O)CNS(=O)(=O)c1ccc(OC)cc1 1%, O=C(CN(c1ccccc1)S(=O)(=O)c1ccc(Cl)cc1)Nc1ccccc1C(=O)N1CCCC1 -17%, c1ccc(COc2ccccc2CNCc2cccnc2)cc1 3%, O=C(CN1CCSCC1)N/N=C/c1ccc(F)cc1 2%, COC(=O)c1c(CCl)noc1C(=O)NC(C)C 1%, COC(=O)c1sc2ncccc2c1OCc1ccc(Cl)cc1Cl -14%, Cc1ccccc1OC/C(O)=C(\C#N)c1nc2ccccc2[nH]1 -10%, Cc1ccc(Cc2c(C)nc3nc(SCC(=O)NCCN4CCOCC4)nn3c2C)cc1 -9%, CSc1ccccc1NC(=O)c1cc(C2CC2)on1 6%, Cc1nn(C)c(Oc2ccc(Cl)cc2)c1C=O -1%, Cc1ccc(CNC(=O)C2CC(c3ccccc3[N+](=O)[O-])=NO2)o1 (stereo unspecified) 0%, CC(=O)Nc1ccc(N2C(=O)CCC2=O)cc1C 0%, Cc1ccc(S(=O)(=O)N2CCC(C(=O)NCC3CCCO3)CC2)cc1 (stereo unspecified) -7%, COC(=O)c1ccc(NC(=O)c2ccccc2NS(=O)(=O)c2ccccc2)cc1 4%, COc1ccc(NC(=O)CSc2nc(NS(=O)(=O)c3ccc(C)cc3)cc(=O)[nH]2)cc1 -5%, CCn1c(/C=C/c2ccc([N+](=O)[O-])o2)nc2ccccc2c1=O 6%, Cc1cccc(NC(=O)/C(=C\c2ccco2)NC(=O)c2ccccc2)c1 -2%, CNC(=O)c1c(NC(NC(=O)c2ccco2)C(=O)c2ccc(Cl)cc2)sc2c1CCCC2 (stereo unspecified) -6%, O=C(NC1CCN(C(=S)NCc2ccco2)CC1)c1ccc(F)cc1 -4%, CCOC(=O)C1=C(CN2CCc3ccccc32)NC(=O)NC1c1ccc(Cl)cc1 (stereo unspecified) -2%, O=C(NCc1cccnc1)c1cccnc1Sc1ccc(Cl)cc1 10%
